Measured values taken from ChEMBL document CHEMBL2218924, “A broad activity screen in support of a chemogenomic map for kinase signalling research and drug discovery” (Biochem J, 2013).

target: RAC-gamma serine/threonine-protein kinase (Homo sapiens) (UniProt Q9Y243); conditions: at 1 µM
Sequence (Q9Y243 whole entry): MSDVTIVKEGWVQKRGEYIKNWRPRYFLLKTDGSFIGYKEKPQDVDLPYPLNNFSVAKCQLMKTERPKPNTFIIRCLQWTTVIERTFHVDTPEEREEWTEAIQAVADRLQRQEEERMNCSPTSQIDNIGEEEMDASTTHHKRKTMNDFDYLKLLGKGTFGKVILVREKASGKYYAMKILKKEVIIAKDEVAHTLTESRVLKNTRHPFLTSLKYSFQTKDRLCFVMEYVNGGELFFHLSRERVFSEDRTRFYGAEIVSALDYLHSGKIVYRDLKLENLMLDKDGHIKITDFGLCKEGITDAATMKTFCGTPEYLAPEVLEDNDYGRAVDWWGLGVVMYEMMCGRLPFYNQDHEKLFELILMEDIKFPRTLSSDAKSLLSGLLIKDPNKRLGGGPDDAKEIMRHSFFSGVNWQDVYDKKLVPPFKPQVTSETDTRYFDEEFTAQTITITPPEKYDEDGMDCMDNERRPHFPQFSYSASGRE

Compound	residual activity
CO[C@H]1C[C@@H]2CC[C@@H](C)[C@@](O)(O2)C(=O)C(=O)N2CCCC[C@H]2C(=O)O[C@H]([C@H](C)C[C@@H]2CC[C@@H](O)[C@H](OC)C2)CC(=O)[C@H](C)/C=C(\C)[C@@H](O)[C@@H](OC)C(=O)[C@H](C)C[C@H](C)/C=C/C=C/C=C/1C	103%
c1ccc(-c2n[nH]cc2-c2ccnc3ccccc23)nc1	96%
O=C(O)c1ccc2c3c1cccc3c(=O)n1c3ccccc3nc21	102%
O=c1cc(-c2cccc3c2Sc2ccccc2S3)oc(N2CCOCC2)c1	106%
CO[C@@H]1[C@H](N(C)C(=O)c2ccccc2)C[C@H]2O[C@]1(C)n1c3ccccc3c3c4c(c5c6ccccc6n2c5c31)C(=O)NC4	22%
Oc1ccc(-c2nc(-c3ccc(F)cc3)c(-c3ccncc3)[nH]2)cc1	107%
COc1ccc(S(=O)(=O)N(CCO)c2ccccc2CN(C)C/C=C/c2ccc(Cl)cc2)cc1	104%
Cc1cc2ncc(-c3ccccc3)nc2cc1C	90%
Cc1cncc2cccc(S(=O)(=O)N3CCCN(C(=O)CN)C[C@H]3C)c12	100%
CC(=O)c1ccc(N2CCOCC2)cc1O	106%
c1ccc(-c2n[nH]c3c2oc2ccccc23)cc1	90%
O=C1NC(=O)/C(=C/c2ccc3c(c2)OC(F)(F)O3)S1	97%
Cn1nc2c3c(cccc31)C(=O)c1ccccc1-2	95%
O=C1Nc2ccccc2/C1=C1/Nc2ccccc2/C1=N\OCCC(O)CO (stereo not drawn)	80%
O=[N+]([O-])c1ccc(-c2nc(-c3ccc(F)cc3)c(-c3ccncc3)[nH]2)cc1	98%
Ic1cccc(CSc2nnc(-c3ccncc3)o2)c1	92%
Cc1ccc(NC2=CC(=O)c3sc(C)nc3C2=O)cc1	91%
CCOc1cc2ncnc(Nc3cccc(Br)c3)c2cc1OCC	100%
COc1cccc(-c2cc(=O)c3ccccc3o2)c1N	100%
CN(C)CCCn1cc(C2=C(c3c[nH]c4ccccc34)C(=O)NC2=O)c2ccccc21	30%
O=Nc1c(-c2c(O)[nH]c3ccccc23)[nH]c2ccccc12	95%
COc1ccc(C(=O)Nc2sc3c(c2C(N)=O)CCCC3)cc1OC	102%
C[C@@H](N)[C@H]1CC[C@H](C(=O)Nc2ccncc2)CC1	104%
Cn1cc(/C=C2\C(=O)Nc3ccc(S(N)(=O)=O)cc32)c2ccccc21	88%
O=c1c2ccccc2[nH]c(=S)n1CCN1CCC(=C(c2ccc(F)cc2)c2ccc(F)cc2)CC1	93%
c1ccc2c(-c3ccncc3)c[nH]c2c1	89%
COc1cc2ncnc(N3CCN(C(=O)Nc4ccc(Oc5ccccc5)cc4)CC3)c2cc1OC	94%
NC(=O)c1ccc2[nH]c(-c3ccc(Oc4ccc(Cl)cc4)cc3)nc2c1	106%

target: RAC-gamma serine/threonine-protein kinase (Homo sapiens) (UniProt Q9Y243); conditions: at 10 µM

Compound	residual activity
CO[C@H]1C[C@@H]2CC[C@@H](C)[C@@](O)(O2)C(=O)C(=O)N2CCCC[C@H]2C(=O)O[C@H]([C@H](C)C[C@@H]2CC[C@@H](O)[C@H](OC)C2)CC(=O)[C@H](C)/C=C(\C)[C@@H](O)[C@@H](OC)C(=O)[C@H](C)C[C@H](C)/C=C/C=C/C=C/1C	98%
Cc1cc(Nc2nc(-c3ccccc3)nc3ccccc23)n[nH]1	46%
c1ccc(-c2n[nH]cc2-c2ccnc3ccccc23)nc1	96%
O=C(O)c1ccc2c3c1cccc3c(=O)n1c3ccccc3nc21	82%
O=c1cc(-c2cccc3c2Sc2ccccc2S3)oc(N2CCOCC2)c1	84%
CO[C@@H]1[C@H](N(C)C(=O)c2ccccc2)C[C@H]2O[C@]1(C)n1c3ccccc3c3c4c(c5c6ccccc6n2c5c31)C(=O)NC4	14%
Oc1ccc(-c2nc(-c3ccc(F)cc3)c(-c3ccncc3)[nH]2)cc1	77%
COc1ccc(S(=O)(=O)N(CCO)c2ccccc2CN(C)C/C=C/c2ccc(Cl)cc2)cc1	56%
Cc1cc2ncc(-c3ccccc3)nc2cc1C	87%
Cc1cncc2cccc(S(=O)(=O)N3CCCN(C(=O)CN)C[C@H]3C)c12	84%
CC(=O)c1ccc(N2CCOCC2)cc1O	104%
O=C1NC(=O)/C(=C/c2ccc3c(c2)OC(F)(F)O3)S1	83%
CCN(CC)C(=O)c1ccc(Nc2nc(OCC3CCCCC3)c3nc[nH]c3n2)cc1	40%
Cn1nc2c3c(cccc31)C(=O)c1ccccc1-2	91%
O=C1Nc2ccccc2/C1=C1/Nc2ccccc2/C1=N\OCCC(O)CO (stereo not drawn)	36%
O=[N+]([O-])c1ccc(-c2nc(-c3ccc(F)cc3)c(-c3ccncc3)[nH]2)cc1	75%
Ic1cccc(CSc2nnc(-c3ccncc3)o2)c1	74%
Cc1ccc(NC2=CC(=O)c3sc(C)nc3C2=O)cc1	89%
CCOc1cc2ncnc(Nc3cccc(Br)c3)c2cc1OCC	100%
COc1cc2ncnc(Nc3ccc(NC(=O)c4ccccc4)cc3)c2cc1OC	102%
COc1cccc(-c2cc(=O)c3ccccc3o2)c1N	95%
CN(C)CCCn1cc(C2=C(c3c[nH]c4ccccc34)C(=O)NC2=O)c2ccccc21	7%
O=Nc1c(-c2c(O)[nH]c3ccccc23)[nH]c2ccccc12	64%
COc1ccc(C(=O)Nc2sc3c(c2C(N)=O)CCCC3)cc1OC	87%
C[C@@H](N)[C@H]1CC[C@H](C(=O)Nc2ccncc2)CC1	93%
Cn1cc(/C=C2\C(=O)Nc3ccc(S(N)(=O)=O)cc32)c2ccccc21	81%
O=c1c2ccccc2[nH]c(=S)n1CCN1CCC(=C(c2ccc(F)cc2)c2ccc(F)cc2)CC1	40%
c1ccc2c(-c3ccncc3)c[nH]c2c1	76%
COc1cc2ncnc(N3CCN(C(=O)Nc4ccc(Oc5ccccc5)cc4)CC3)c2cc1OC	112%
NC(=O)c1ccc2[nH]c(-c3ccc(Oc4ccc(Cl)cc4)cc3)nc2c1	103%
